Screens (PubChem BioAssay)
Rows were chosen to be rich in hits. Some 5.9% of all compounds tested hit in one or more screens of this group.
GLP-1R inv ag: GLP-1 receptor (human) inverse agonism. HEK293 GLP-1R CRE-luciferase, luminescence, 24 h; GLP-1R form is constitutively active. Potency, µM (top dose mostly 38.3 µM), most hits filed as inhibitors. 410,000 compounds, 1.6% hits. AID 624417. P43220; note: nearly all actives have a fitted effect of over 55% in size
Target sequence (P43220 whole entry, looked up): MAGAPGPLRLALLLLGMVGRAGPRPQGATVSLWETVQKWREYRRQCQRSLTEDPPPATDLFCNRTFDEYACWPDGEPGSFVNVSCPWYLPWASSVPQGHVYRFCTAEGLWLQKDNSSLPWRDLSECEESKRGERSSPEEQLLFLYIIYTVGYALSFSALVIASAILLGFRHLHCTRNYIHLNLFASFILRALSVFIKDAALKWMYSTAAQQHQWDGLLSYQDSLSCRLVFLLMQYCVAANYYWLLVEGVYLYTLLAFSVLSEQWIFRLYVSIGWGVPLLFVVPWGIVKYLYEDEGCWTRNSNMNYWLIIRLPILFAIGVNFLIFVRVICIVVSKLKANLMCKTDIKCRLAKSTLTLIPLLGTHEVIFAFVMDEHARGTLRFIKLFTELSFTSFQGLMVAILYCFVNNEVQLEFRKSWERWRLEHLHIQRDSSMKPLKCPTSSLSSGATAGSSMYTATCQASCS
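HEK293 cells stably co-expressing a cAMP-responsive luciferase reporter and constitutively active GLP-1R were seeded, incubated 12 h, then exposed to compounds for 24 h at 37 C. Luminescence was read 12 min after detection reagent; inverse agonists lower signal.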
GLP1R cytotox: cytotoxic in the GLP-1 receptor inverse agonist counter-screen; HEK293 cAMP-luciferase reporter cells, luminescence, 24 h; Potency, µM (top dose mostly 38.3 µM), actives largely listed as inhibitors; 410,000 compounds, 0.13% hits; AID 624418;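 note: loss of luciferase light is scored as toxicity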
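Luminescence readout: signal drop marks cytotoxicity. Plated cells grew 12 h at 37 °C, 5% CO2, received 23 nL compound for 24 h, then got luciferase reagent, read after 12 min at RT.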
RORgamma inh: inhibitors of mouse ROR gamma transcriptional activity; 310,000 compounds, 5.4% hits; Drosophila S2 Gal4-RORgamma UAS-luciferase reporter, 20 h; P51450; Potency, µM (doses to about 53.6 µM), usual class: inhibitors; note: nearly all actives have a fitted effect of over 60% in size
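Read-out: Photinus luciferase luminescence; inhibitors lower reporter signal. Insect Schneider cells with Gal4-ROR gamma fusion under metallothionein promoter, UAS reporter; 700 uM final copper sulfate induction, 20 hr, ambient temperature.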
Gal4-VP16 FLuc: counter-screen for ROR gamma inhibitors: Gal4-VP16 reporter. Drosophila S2 Gal4-VP16 UAS-luciferase, luminescence, 20 h. Potency, µM (series often up to 53.6 µM), usual class: inhibitors. 310,000 compounds, 3.5% hits. AID 2546;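 note: Gal4-VP16 expression switched on by copper sulfate through the metallothionein promoter; nearly all actives have a fitted effect of over 50% in size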
GLP-1R agonist: activates the human GLP-1 receptor. P43220. HEK293 GLP-1R CRE-luciferase, luminescence, 4-6 h; cells express a hypersensitive GLP-1R form. Potency, µM (titrated, usually from 45.6 µM), most hits filed as activators. 380,000 compounds, 0.007% hits. AID 624172
A number is an active result; - = inactive; ? = inconclusive; . = no result given; [ ] = another dose, or the depositor's remark. Calls come from the whole dose curve; as a rule, active = well fitted curve in the direction sought with a large enough effect; inconclusive = small, poorly fitted or top-dose-only effect, or another doubt; inactive = no such curve, though single readings can be large; an effect the other way counts as inactive or inconclusive.

SMILES	GLP-1R inv ag	GLP1R cytotox	RORgamma inh	Gal4-VP16 FLuc	GLP-1R agonist
Cc1cccc(C#Cc2ccccc2)n1	-	-	14.1µM	?	-
O=C(NC(=S)Nc1ccc(C(F)(F)F)cc1)c1csnn1	-	-	7.9µM	?	-
Cc1ccc(C)c(N2CCN(C(=O)c3cnn(-c4ccccc4Cl)c3C3CCN(C(=O)OC(C)(C)C)CC3)CC2)c1	-	-	.	.	.
COc1ccc(-n2c(-c3cccc(C)c3[N+](=O)[O-])n[nH]c2=S)cc1	-	-	7.9µM	-	-
O=C(NCc1nc(-c2ccc(C(F)(F)F)cc2)no1)Nc1ccc(OC(F)(F)F)cc1	2.8µM	?	-	?	-
C/C(=N\NC(=S)NCCc1ccccc1)c1ccc(Cl)cc1Cl	?	-	1.78µM	6.31µM	-
CCCN1C(=S)c2ccccc2C1c1ccccc1 (centres undefined)	?	-	10µM	-	-
COc1ccc(N2CC(NC(=O)C3CCCCC3)CC2=O)cc1 (centres undefined)	-	-	.	.	.
Cc1cccc(NC(=O)c2cc([N+](=O)[O-])ccc2Cl)c1O	?	-	-	-	-
COc1cccc(C(=O)N2CCc3c([nH]c4ccccc34)C2c2ccc(SC)cc2)c1 (centres undefined)	7.94µM	-	.	.	.
CCn1c(C)cs/c1=N\S(=O)(=O)c1ccccc1	-	-	.	.	-
Cc1ccc(C(=O)O/N=C(\N)c2ccccc2)c(Cl)c1	?	-	4.47µM	8.91µM	-
CCN1C(=O)/C(=C/C=C2\C=CN(CC)c3ccccc32)SC1=S	-	-	-	-	-
C=CCN=c1scc(-c2ccccc2)n1/N=C/c1ccccn1	11.2µM	?	5.01µM	10µM	-
O=S(=O)(c1ccccc1)N1CCN(C(=S)Nc2ccc(F)cc2)CC1	-	-	-[10 µM]	-	-
O=C(NC(=S)N1CCOCC1)c1cn(-c2ccccc2)nc1-c1ccccc1	?	?	.	.	-
O=C(Nc1nnc(-c2ccc(Cl)cc2)o1)C1CCCCC1	-	-	-	-	-
O=C(NC(=S)NCC1CCCO1)c1cccs1 (centres undefined)	-	-	14µM	?	-
CCN1CSC(=S)N(Cc2ccc(OC)cc2)C1	-	-	14.1µM	12.6µM	-
CC(=O)Oc1ccc(-n2c(=O)c3ccccc3c3ccccc3c2=O)cc1	-	-	-	-	-
CCOc1ccccc1NC(=O)Nc1nnc(N2CCCC(C)C2)s1 (centres undefined)	-	-	.	.	.
CCCCCC(=O)N/N=C(\C)c1ccc(NC(=O)c2ccco2)cc1	-	-	-	-	-
O=C(Nc1nc2c(s1)CCCC2)Oc1ccccc1	-	-	-	-	-
Cc1ccc(C(=O)Nc2cc(C(C)C)c(O)c(C(C)C)c2)cc1	4.5µM	-	-	-	-
O=C(N/N=C/c1ccccn1)c1ccncc1	-	-	-	-	-
SMILES	GLP-1R inv ag	GLP1R cytotox	RORgamma inh	Gal4-VP16 FLuc	GLP-1R agonist
CCOc1ccc2nc(N3CCCCCC3)sc2c1	-	-	?	-	-
COC(=O)c1sccc1NC(=S)Nc1cccc(F)c1	-	-	18µM	?	-
N#C/C(=C\c1ccc(O)c(O)c1)C(=O)OCCc1cccs1	.	.	-	-	.
COc1cc(/C=N/NC(=O)c2ccc(F)cc2)ccc1OC(=O)c1ccco1	-	-	13µM	-	-
O=c1c2ccccc2[nH]c(=S)n1C1CCCCC1	-	-	0.89µM	2.8µM	-
CC(=Cc1ccccc1)C=C1SC(=S)N(CCCC(=O)Nc2ccc(C(=O)O)cc2)C1=O	-	-	.	.	-
N#Cc1ccc(NC(=O)COCc2cc(-c3ccc4c(c3)OCO4)on2)cc1	-	-	.	.	.
CCN1CNC(=S)N(Cc2ccccc2)C1	-	-	15.8µM	?	-
CCC1(C)C(Nc2c(C)cccc2C)=NC(=S)N1c1ccc(NC(C)=O)cc1 (centres undefined)	-	-	-	-	-
CN(C)CCCN(C(=O)c1ccc([N+](=O)[O-])s1)c1nc2cc3c(cc2s1)OCCO3	-	-	12.6µM	?	-
Cc1cc(C(=O)COC(=O)Cc2n[nH]c(=O)c3ccccc23)c(C)n1-c1ccc2c(c1)OCO2	?	-	-	17.8µM	-
COc1ccc(C(=O)CC(=O)c2ccc(OC)cc2)cc1	-	-	13µM	18µM	-
COc1cc2c(cc1OC)C(C)N(C(=S)NC(=O)c1ccccc1)CC2 (centres undefined)	-	-	1.26µM	2.24µM	-
O=C(/C=C/c1ccc(Cl)cc1)Nc1ccc(N2CCOCC2)cc1	-	-	-	-[10 µM]	-
